# High-throughput results as filed in PubChem.
# Compounds with a hit are over-represented: about 1.9% of the library has one in this group of screens.
# PGE2 EP2 inh: human EP2 receptor antagonists, primary screen, TR-FRET cAMP, C6 glioma cells; AID 1422, 2008; inhibition, % at 25 µM; hit rate 0.52% among 260,000; Prostaglandin E2 receptor EP2 subtype (Homo sapiens), P43116; C6 glioma cells expressing human EP2; cells stimulated with saturating PGE2;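 active = percent inhibition above 40 after rounding to a whole number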;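 note: rat C6 glioma host cells with rolipram phosphodiesterase inhibitor present; the protocol text gives 20 µM as final concentration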
# Target sequence (P43116 whole entry, looked up): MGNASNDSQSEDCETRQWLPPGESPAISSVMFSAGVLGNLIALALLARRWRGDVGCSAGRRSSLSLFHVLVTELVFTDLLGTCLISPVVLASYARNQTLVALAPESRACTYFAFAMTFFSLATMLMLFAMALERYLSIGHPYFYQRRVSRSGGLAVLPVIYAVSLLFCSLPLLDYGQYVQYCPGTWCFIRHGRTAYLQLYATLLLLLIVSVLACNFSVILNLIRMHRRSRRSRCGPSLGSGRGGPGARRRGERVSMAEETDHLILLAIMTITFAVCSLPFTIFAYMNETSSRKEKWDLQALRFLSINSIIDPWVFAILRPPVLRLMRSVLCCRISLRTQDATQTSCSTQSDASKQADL
# S1P4 antagonist: S1P4 receptor antagonists, primary screen, cell-based. Sphingosine 1-phosphate receptor 4 (Homo sapiens), O95977. S1P4-expressing cells, antagonist mode, reporter read-out. inhibition, % at 4.98 µM. hit rate 0.26% among 220,000. AID 1510, 2009; in the data active = inhibition above about 29%;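 note: 0% = wells stimulated with agonist and 100% = vehicle wells without agonist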
# S1P4 agonist: S1P4 receptor agonists, primary screen, cell-based. Sphingosine 1-phosphate receptor 4 (Homo sapiens), O95977. AID 1509, 2009. S1P4-expressing cell line, agonist reporter assay. hit rate 0.35% among 220,000. activation, % at 4.98 µM; in the data active = activation above about 11%;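 note: 0% = DMSO vehicle and 100% = reference agonist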
# Pf gamet viab: late stage P. falciparum gametocyte viability inhibitors, primary screen, ATP luminescence, HTS; hit rate 0.065% among 150,000; P. falciparum stage V gametocytes, 24 h; inhibition, % at 10.9 µM;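 active = inhibition above the mean plus 3 SD of compounds within the control limits, set per campaign, cut at about 38% in these data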;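 note: 0% = DMSO wells and 100% = medium only without gametocytes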
# EP2 modulator: EP2 receptor modulators, cAMP readout, primary screen, cell-based, HTRF cAMP, PGE2 stimulation; EP2-expressing cells, cAMP HTRF FRET, PGE2 co-stimulation; induction, % at 25 µM; hit rate 0.83% among 260,000;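 active = compounds whose cAMP rise, as percent of the full-agonist control response, exceeds 60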;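 note: rat C6 glioma line stably carrying human EP2 under a CMV promoter; the protocol text gives 20 µM as final concentration; 100% = response of wells given 1 µM PGE2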
# S1P3 antagonist: S1P3 receptor antagonists, primary screen, cell-based. Sphingosine 1-phosphate receptor 3 (Homo sapiens), Q99500. CHO S1P3 NFAT-BLA reporter, FRET fluorescence, antagonist mode. inhibition, % at 4.98 µM. hit rate 0.27% among 170,000. AID 485, 2006;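 active = inhibition above the plate cutoff, the mean inhibition of test wells on that plate plus 3 SD, cut at about 28% in these data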;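 note: cells challenged with S1P at its EC80 of 0.8 µM; blue over green emission ratio from cleaved BLA substrate after 4 h stimulation; 0% = S1P-stimulated wells and 100% = unstimulated DMSO-only wells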
# An asterisk follows results filed as active; nt = no result given; ! = a repeat was not active.
SMILES,PGE2 EP2 inh,S1P4 antagonist,S1P4 agonist,Pf gamet viab,EP2 modulator,S1P3 antagonist
Cn1c(N2CCC(C(=O)NCCc3ccc(O)c(O)c3)CC2)nc2ccccc21,nt,nt,nt,nt,-39,nt
Cc1cccc(-c2cc3nc4c(c(N5CCOCC5)n3n2)CCCC4)c1,7,-16,-2,16,61*,51
CCCOc1ccc(C2C3=C(CCCC3=O)NC3=C2C(=O)CCC3)cc1,8,nt,nt,nt,-17,nt
Nc1nc(Nc2ccccc2F)nc(NCc2ccccc2)c1[N+](=O)[O-],6,-5,1,12,76*,4
CCCCNc1nc(N)nc(-c2cc(Cl)ccc2O)n1,9,-10,-1,-22,64*,-5
CCOc1ccc2[nH]c(=O)c(CN(Cc3ccco3)C(=S)Nc3cccc(C)c3)cc2c1,9,nt,nt,nt,-12,nt
CCC(CC)c1nnc(NC(=O)c2ccccc2SCCOC)s1,13,nt,nt,nt,-24,nt
COc1cc(/C=C2\SC(=Nc3ccccc3)N(CCc3c[nH]c4ccccc34)C2=O)ccc1OC(C)C(=O)O (stereo not drawn),8,-15,0,24,-13,7
COc1ccc(OC)c(C2C(C(C)=O)=C(O)C(=O)N2CCC(=O)O)c1 (stereo not drawn),17,-20,-3,-4,20,104*
CCCNS(=O)(=O)c1ccc(OC)c(Cl)c1Cl,6,1,-1,nt,14,nt
CC1=NOC(=O)/C1=C\c1ccc(-c2ccccc2Br)o1,44*,-7,0,nt,14,-5
O=C(COC(=O)c1ccccc1O)Nc1ccc(S(=O)(=O)N2CCCCC2)cc1,3,-16,-1,17,-29,-15
O=C(CN1CCC(N2CCCCC2)CC1)Nc1ccccc1-n1cccc1,23,nt,nt,nt,13,nt
Cc1cccc(-c2nnc3sc(-c4ccccc4)nn23)c1,6,2,1,nt,55,23
Nc1c2c(nc3ccccc13)CCCC2,12,2,0,nt,8,0
COc1ccc(C(=O)NC(=S)Nc2ccc(S(=O)(=O)Nc3nccs3)cc2)cc1,49*,nt,nt,nt,-121,nt
Cc1cc(C)n(C(=O)c2ccc(NC(=O)C3CC3)cc2)n1,14,-8,-2,nt,-33,93*
COc1ccccc1-c1cc2nc(C)c(CCC(=O)NCc3ccc(F)cc3)c(C)n2n1,16,-3,1,-12,-42,0
COC(=O)N/N=C/c1ccccc1OCc1ccccc1,5,-20,-1,-12,-14,-1
O=c1c(Br)c(N2CCCC2)cnn1-c1ccccc1,7,-8,-2,-11,15,5
N#CCCSc1nc(N2CCOCC2)c2c(c1C#N)CCCC2,8,3,1,nt,27,nt
O=C(COc1ccc(S(=O)(=O)NC2CCCCC2)cc1Cl)NCc1ccccn1,6,nt,nt,nt,-48,nt
O=C1/C(=C/c2cccnc2)Sc2ccccc21,49*,6,-4,nt,-34,nt
O=C(/C=C/c1cccs1)NC(=S)N1CCN(c2ccccn2)CC1,18,nt,nt,nt,-102,nt
CCOC(=O)c1c(NC(=O)CSc2nnnn2-c2cccc(F)c2)sc(C(C)=O)c1C,13,nt,nt,nt,-4,nt
SMILES,PGE2 EP2 inh,S1P4 antagonist,S1P4 agonist,Pf gamet viab,EP2 modulator,S1P3 antagonist
Cc1nn(-c2ccccc2)c(Cl)c1C(=O)N1CCN(c2ncnc3c2cnn3-c2ccccc2)CC1,40*,7,-1,nt,-43,-19
Cc1nc2c(c(=O)[nH]1)CCN(C(=O)c1ccc3sc(C)nc3c1)C2,8,nt,nt,nt,0,nt
COc1ccc([C@@H](Nc2ncccn2)c2cc3c(cc2O)OCO3)cc1,53*,nt,nt,nt,12,nt
CNC[C@@H](O)c1ccc(O)c(O)c1,10,nt,nt,nt,82*,nt
CC(=O)c1ccc(S(=O)(=O)N2CCCCCC2)cc1,94*,nt,nt,nt,-27,nt
CCN(CC)C(=O)N1CCCC(c2ncncc2-c2cc(C)no2)C1 (stereo not drawn),nt,nt,nt,nt,-3,nt
